Laboratory results taken from PubChem BioAssay (NCATS).
Inconclusive results are not listed. Active and inactive are the calls of the source. The call rests on the fitted dose curve; in most records, active means well fitted cell-killing curve with a large enough effect; inconclusive means small, poorly fitted or top-dose-only effect, or effect the other way; inactive means flat fitted curve, though single readings scatter. Where a SMILES comes first, the peptide text is derived from it.

Legend:
Experiment in all cases: Primary qHTS to identify gynecologic anti-cancer compounds using libraries of approved drugs and bioactive compounds (AID 1345084); further: nearly all actives have a fitted effect of over 55% in size
CAOV3 = details: Gynecologic cancer cell panel viability, ATPlite luminescence, 48 h; series mostly up to 57.5 µM
Outline: (§1)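 Luminescence from the ATPlite ATP-monitoring reagent indicates viable cell number; lower signal means cytotoxicity. Cells received compound 16 h after seeding and were exposed for 48 h across five concentrations.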

CASKI = details: Gynecologic cancer cell panel viability, ATPlite luminescence, 48 h; series mostly up to 57.5 µM
Outline: as §1

Es-2 = details: Gynecologic cancer cell panel viability, ATPlite luminescence, 48 h; series mostly up to 57.5 µM
Outline: as §1

HeLa = details: Gynecologic cancer cell panel viability, ATPlite luminescence, 48 h; series mostly up to 57.5 µM
Outline: as §1

Hek293T = details: Gynecologic cancer cell panel viability, ATPlite luminescence, 48 h, control line for the selectivity index; series mostly up to 57.5 µM
Outline: as §1

JEG-3 = details: Gynecologic cancer cell panel viability, ATPlite luminescence, 48 h; series mostly up to 57.5 µM
Outline: as §1

OV90 = details: Gynecologic cancer cell panel viability, ATPlite luminescence, 48 h; series mostly up to 57.5 µM
Outline: as §1

PA-1 = details: Gynecologic cancer cell panel viability, ATPlite luminescence, 48 h; series mostly up to 57.5 µM
Outline: as §1

Tov-21-G = details: Gynecologic cancer cell panel viability, ATPlite luminescence, 48 h; series mostly up to 57.5 µM
Outline: as §1

Tov112D = details: Gynecologic cancer cell panel viability, ATPlite luminescence, 48 h; series mostly up to 57.5 µM
Outline: as §1
On the % scale 0 is the no-effect control and ±100 the full control effect.

C[C@@H](O)[C@H](N)C(=O)N1CCC[C@H]1C(=O)N1CCC[C@H]1C(=O)N[C@H](C(N)=O)[C@@H](C)O (H-TPPT-NH2)
inactive: activity change, negative = cytotoxicity (CAOV3) 3.79% [at 11.6 µM] | activity change, negative = cytotoxicity (CASKI) 7.08% [at 11.6 µM] | activity change, negative = cytotoxicity (Es-2) -3.74% [at 11.6 µM] | activity change, negative = cytotoxicity (HeLa) 8.64% [at 11.6 µM] | activity change, negative = cytotoxicity (Hek293T) 17.1% [at 11.6 µM] | activity change, negative = cytotoxicity (JEG-3) -0.985% [at 11.6 µM] | activity change, negative = cytotoxicity (OV90) -0.207% [at 11.6 µM] | activity change, negative = cytotoxicity (PA-1) -4.12% [at 11.6 µM] | activity change, negative = cytotoxicity (Tov-21-G) 0.205% [at 11.6 µM] | activity change, negative = cytotoxicity (Tov112D) 6.35% [at 11.6 µM]

COc1cc(/C=C/CO)ccc1O[C@@H]1O[C@H](CO)[C@@H](O)[C@H](O)[C@H]1O
inactive: Potency (CAOV3) | Potency (CASKI) | Potency (Es-2) | Potency (HeLa) | Potency (Hek293T) | Potency (JEG-3) | Potency (OV90) | Potency (PA-1) | Potency (Tov-21-G) | Potency (Tov112D)

CC(C)C(=O)O[C@@H]1[C@@H](O)[C@@H](O[C@H]2O[C@H](CO)[C@@H](O)[C@H](O)[C@H]2O)O[C@H](CO)[C@H]1O
inactive: Potency (CAOV3) | Potency (CASKI) | Potency (Es-2) | Potency (HeLa) | Potency (Hek293T) | Potency (JEG-3) | Potency (OV90) | Potency (PA-1) | Potency (Tov-21-G) | Potency (Tov112D)

C=C1CCC2C(C)(C)C(O)CCC2(C)C1CCC(C)CCOC(=O)CCC(=O)O (stereo not given)
inactive: Potency (CAOV3) | Potency (CASKI) | Potency (Es-2) | Potency (HeLa) | Potency (Hek293T) | Potency (JEG-3) | Potency (OV90) | Potency (PA-1) | Potency (Tov-21-G) | Potency (Tov112D)

CC1CCC2(C(=O)OC3OC(CO)C(O)C(O)C3O)CCC3(C(=O)O)C(=CCC4C5(C)CCC(OC6OC(C)C(O)C(O)C6O)C(C)(C)C5CCC43C)C2C1C (stereo not given)
inactive: Potency (CAOV3) | Potency (CASKI) | Potency (Es-2) | Potency (HeLa) | Potency (Hek293T) | Potency (JEG-3) | Potency (OV90) | Potency (PA-1) | Potency (Tov-21-G) | Potency (Tov112D)

CC1(C)CCCC2(C)C3=C(C(=O)OC3O)C(O)CC12 (stereo not given)
inactive: Potency (CAOV3) | Potency (CASKI) | Potency (Es-2) | Potency (HeLa) | Potency (Hek293T) | Potency (JEG-3) | Potency (OV90) | Potency (PA-1) | Potency (Tov-21-G) | Potency (Tov112D)

COc1cc(/C=C/C(=O)O[C@H]2[C@H](O)[C@@H](CO)O[C@@]2(CO)O[C@H]2O[C@H](COC(=O)c3ccc(O)cc3)[C@@H](O)[C@H](O)[C@H]2O)cc(OC)c1OC
inactive: Potency (CAOV3) | Potency (CASKI) | Potency (Es-2) | Potency (HeLa) | Potency (Hek293T) | Potency (JEG-3) | Potency (OV90) | Potency (PA-1) | Potency (Tov-21-G) | Potency (Tov112D)

CC1(C)CCC[C@@]2(C)[C@H]1[C@H](O)C=C1COC(=O)[C@@]12O
inactive: Potency (CAOV3) | Potency (CASKI) | Potency (Es-2) | Potency (HeLa) | Potency (Hek293T) | Potency (JEG-3) | Potency (OV90) | Potency (PA-1) | Potency (Tov-21-G) | Potency (Tov112D)

CCCOc1ccn2c(C(C)=O)cc(-c3ccccc3S(C)(=O)=O)c2c1
inactive: Potency (CAOV3) | Potency (CASKI) | Potency (Es-2) | Potency (HeLa) | Potency (Hek293T) | Potency (JEG-3) | Potency (OV90) | Potency (PA-1) | Potency (Tov-21-G) | Potency (Tov112D)

CC(=O)[C@@H]1CC[C@]2(C(=O)O)CC[C@]3(C)C(CCC4[C@@]5(C)CC[C@H](O)C(C)(C)C5CC[C@]43C)C12 (stereo not given in full)
inactive: Potency (CAOV3) | Potency (CASKI) | Potency (Es-2) | Potency (HeLa) | Potency (Hek293T) | Potency (JEG-3) | Potency (OV90) | Potency (PA-1) | Potency (Tov-21-G) | Potency (Tov112D)

C=C1CCC2C(C)(C)CC(=O)CC2(C)C1CCC(C)CCOC(C)=O (stereo not given)
inactive: Potency (CAOV3) | Potency (CASKI) | Potency (Es-2) | Potency (HeLa) | Potency (Hek293T) | Potency (JEG-3) | Potency (OV90) | Potency (PA-1) | Potency (Tov-21-G) | Potency (Tov112D)

COc1cc(/C=C/C(=O)OC2CC(C)=C(C(=O)O)/C2=C/CO[C@@H]2O[C@H](CO)[C@@H](O)[C@H](O)[C@H]2O)ccc1O (stereo not given in full)
inactive: Potency (CAOV3) | Potency (CASKI) | Potency (Es-2) | Potency (HeLa) | Potency (Hek293T) | Potency (JEG-3) | Potency (OV90) | Potency (PA-1) | Potency (Tov-21-G) | Potency (Tov112D)

C[C@H]1[C@H](C)CC[C@]2(C(=O)O)CC[C@]3(C(=O)O)C(=CCC4[C@@]5(C)CC[C@H](O[C@@H]6O[C@H](C)[C@@H](O)[C@H](O)[C@H]6O)C(C)(C)C5CC[C@]43C)[C@H]12 (stereo not given in full)
inactive: Potency (CAOV3) | Potency (CASKI) | Potency (Es-2) | Potency (HeLa) | Potency (Hek293T) | Potency (JEG-3) | Potency (OV90) | Potency (PA-1) | Potency (Tov-21-G) | Potency (Tov112D)

COc1cc(/C=C/C(=O)OC(C)(C)C(OC2OC(CO)C(O)C(O)C2O)C(=O)OCc2ccc(OC3OC(CO)C(O)C(O)C3O)cc2)ccc1O (stereo not given)
inactive: Potency (CAOV3) | Potency (CASKI) | Potency (Es-2) | Potency (HeLa) | Potency (Hek293T) | Potency (JEG-3) | Potency (OV90) | Potency (PA-1) | Potency (Tov-21-G) | Potency (Tov112D)
